Inconclusive results are not listed. Active and inactive are the calls of the source. No stated cut-off is given here; in the data, active means toxicity enhancement factor above about 0.054; inconclusive means between about 0.00067 and that limit; inactive means weaker than that.
test: MRP-overexpressing cell chemosensitization – dose response (AID 741); conditions: MRP-overexpressing cells, viability with/without cytotoxic drug; slope difference: measured here: slope difference tox minus reversal, stronger effect = higher value; toxicity enhancement factor: stronger effect = higher value; viability: measured here: viability series, compound alone, at 10 µM, stronger effect = lower value

Structure (SMILES) | slope difference | viability | toxicity enhancement factor
O=C(O)c1ccccc1O | -0.779 | 100% | -0.0072 (inactive)
COc1ccc(N2C(=O)C(Cl)=C(N3CCCC3)C2=O)cc1 | -0.145 | 91.8% | -0.0016 (inactive)
CCn1c(N)c(C(=O)N2CCOCC2)sc1=S | -0.557 | 101% | -0.0052 (inactive)
CC(C(=O)O)c1cccc(C(=O)c2ccccc2)c1 (stereo unspecified) | -1.03 | 92.4% | -0.0105 (inactive)
CCOC(=O)Nc1ccc(S(=O)(=O)Nc2nccc(C)n2)cc1 | -0.237 | 97.4% | -0.0025 (inactive)
Cc1ccc(N2C(N)=C(C#N)C(c3cccnc3)C3=C2CCCC3=O)cc1 (stereo unspecified) | 2.44 | 62.7% | 0.0726 (active)
O=C(CSc1nnc(CN2CCOCC2)n1-c1ccc(Cl)cc1)Nc1cc(Cl)ccc1O | 2.56 | 67.3% | 0.0702 (active)
CCCCC1C(=O)N(c2ccccc2)N(c2ccccc2)C1=O | -0.496 | 101% | -0.0047 (inactive)
Cc1nc(N2CCN(C)CC2)c2sc(=S)n(-c3ccccc3)c2n1 | 2.3 | 64% | 0.0596 (active)
Cc1ccc(-c2nc3ncccn3c2NC2CCCCC2)o1 | 2.81 | 79.5% | 0.0632 (active)
c1ccc2sc(N3CN(CCN4CCOCC4)CN(c4nc5ccccc5s4)C3)nc2c1 | -1.81 | 104% | -0.0158 (inactive)
COc1ccc(/C=C/C(=O)Nc2ccccc2C(=O)O)cc1OC | -1.07 | 95.7% | -0.0098 (inactive)
O=C(O)Cc1ccc(-c2ccccc2)cc1 | -0.343 | 99.6% | -0.0033 (inactive)
C=CCOc1nc2c(c(=O)n(C)c(=O)n2C)n1Cc1c(Cl)cccc1Cl | -0.654 | 63.6% | -0.0108 (inactive)
Cc1cccc2cc(CN(Cc3nnnn3Cc3ccco3)C3CCCC3)c3nnnn3c12 | -1.43 | 51.1% | -0.027 (inactive)
C=CCN1C(=O)/C(=C2/Sc3ccccc3N2C)SC1=Nc1c(C)n[nH]c1C | 4.41 | 66.9% | 0.241 (active)
Cc1oncc1C(=O)Nc1ccc(C(F)(F)F)cc1 | -0.34 | 96.5% | -0.0035 (inactive)
O=c1[nH]c2ccc(Br)cc2c(-c2ccccc2)c1N1CCOCC1 | 2.74 | 74.8% | 0.0679 (active)
CN1C(=O)C(CC(=O)Nc2ccc3c(c2)Cc2ccccc2-3)N(C)C1=O (stereo unspecified) | -0.0851 | 94.5% | -0.0009 (inactive)
COC(=O)Nc1ccc(S(=O)(=O)Nc2ccc(O)cc2)cc1 | -0.156 | 90.5% | -0.0016 (inactive)
Cc1cc(C)cc(OCc2nnc(SCC(=O)c3ccc(Br)cc3)o2)c1 | -0.893 | 92.3% | -0.0094 (inactive)
CC(C(=O)O)c1ccc(N2Cc3ccccc3C2=O)cc1 (stereo unspecified) | -0.182 | 98.6% | -0.0019 (inactive)

Source: PubChem BioAssay AID741 (SRMLSC, 2007)
